# Laboratory results from the supplement of paper PMC4466140.
# How the values were obtained:
# Test in all cases: SPOT peptide array binding signal intensity (averaged, normalized) (arbitrary units (background-subtracted, floor 0; scale differs between SH3 domains)); higher = stronger binding of the SH3 domain to the peptide
# AgAbp1 = target: AgAbp1
# Protocol: (§1)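 GST-tagged SH3 domains from S. cerevisiae (Sc), A. gossypii (Ag), C. albicans (Ca) and S. pombe (Sp) were incubated at 10 ug/ml overnight at 4 C on cellulose SPOT membranes carrying 292 synthetic 15-mer peptides mined from the S. cerevisiae proteome (cysteines replaced by serines). Binding was detected with anti-GST antibody, HRP secondary and chemiluminescence, quantified with Genespotter, and reported as normalized spot intensities averaged over biological replicates.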
# AgBbc1 = target: AgBbc1
# Protocol: as §1
# AgBem1-D1 = target: AgBem1-D1
# Protocol: as §1
# AgBzz1-D1 = target: AgBzz1-D1
# Protocol: as §1
# AgBzz1-D2 = target: AgBzz1-D2
# Protocol: as §1
# AgCyk3 = target: AgCyk3
# Protocol: as §1
# AgFus1 = target: AgFus1
# Protocol: as §1
# AgHof1 = target: AgHof1
# Protocol: as §1
# AgHse1 = target: AgHse1
# Protocol: as §1
# AgLsb1 = target: AgLsb1
# Protocol: as §1
# AgLsb4 = target: AgLsb4
# Protocol: as §1
# AgMyo5 = target: AgMyo5
# Protocol: as §1
# AgNbp2 = target: AgNbp2
# Protocol: as §1
# AgRvs167 = target: AgRvs167
# Protocol: as §1
# AgSho1 = target: AgSho1
# Protocol: as §1
# AgSla1-D1-D2 = target: AgSla1-D1-D2
# Protocol: as §1
# AgSla1-D3 = target: AgSla1-D3
# Protocol: as §1
# CaAbp1-D1 = target: CaAbp1-D1
# Protocol: as §1
# CaAbp1-D2 = target: CaAbp1-D2
# Protocol: as §1
# CaBbc1 = target: CaBbc1
# Protocol: as §1
# CaBem1-D1 = target: CaBem1-D1
# Protocol: as §1
# CaBzz1-D1 = target: CaBzz1-D1
# Protocol: as §1
# CaBzz1-D2 = target: CaBzz1-D2
# Protocol: as §1
# CaCyk3 = target: CaCyk3
# Protocol: as §1
# CaFus1 = target: CaFus1
# Protocol: as §1
# CaHof1 = target: CaHof1
# Protocol: as §1
# CaHse1 = target: CaHse1
# Protocol: as §1
# CaLsb1 = target: CaLsb1
# Protocol: as §1
# CaLsb4 = target: CaLsb4
# Protocol: as §1
# CaMyo5 = target: CaMyo5
# Protocol: as §1
# CaNbp2 = target: CaNbp2
# Protocol: as §1
# CaRvs167 = target: CaRvs167
# Protocol: as §1
# CaRvs167-3 = target: CaRvs167-3
# Protocol: as §1
# CaSho1 = target: CaSho1
# Protocol: as §1
# CaSla1-D1-D2 = target: CaSla1-D1-D2
# Protocol: as §1
# CaSla1-D3 = target: CaSla1-D3
# Protocol: as §1
# ScAbp1 = target: ScAbp1
# Protocol: as §1
# ScBbc1 = target: ScBbc1
# Protocol: as §1
# ScBem1-D1 = target: ScBem1-D1
# Protocol: as §1
# ScBzz1-D1 = target: ScBzz1-D1
# Protocol: as §1
# ScBzz1-D2 = target: ScBzz1-D2
# Protocol: as §1
# ScCyk3 = target: ScCyk3
# Protocol: as §1
# ScFus1 = target: ScFus1
# Protocol: as §1
# ScHof1 = target: ScHof1
# Protocol: as §1
# ScHse1 = target: ScHse1
# Protocol: as §1
# ScLsb1 = target: ScLsb1
# Protocol: as §1
# ScLsb2 = target: ScLsb2
# Protocol: as §1
# ScLsb3 = target: ScLsb3
# Protocol: as §1
# ScLsb4 = target: ScLsb4
# Protocol: as §1
# ScMyo3 = target: ScMyo3
# Protocol: as §1
# ScMyo5 = target: ScMyo5
# Protocol: as §1
# ScNbp2 = target: ScNbp2
# Protocol: as §1
# ScPex13 = target: ScPex13
# Protocol: as §1
# ScRvs167 = target: ScRvs167
# Protocol: as §1
# ScSho1 = target: ScSho1
# Protocol: as §1
# ScSla1-D1-D2 = target: ScSla1-D1-D2
# Protocol: as §1
# ScSla1-D3 = target: ScSla1-D3
# Protocol: as §1
# SpAbp1-D1 = target: SpAbp1-D1
# Protocol: as §1
# SpBbc1 = target: SpBbc1
# Protocol: as §1
# SpBzz1-D1 = target: SpBzz1-D1
# Protocol: as §1
# SpBzz1-D2 = target: SpBzz1-D2
# Protocol: as §1
# SpCyk3 = target: SpCyk3
# Protocol: as §1
# SpHof1 = target: SpHof1
# Protocol: as §1
# SpHof1-2 = target: SpHof1-2
# Protocol: as §1
# SpHof1-3 = target: SpHof1-3
# Protocol: as §1
# SpHse1 = target: SpHse1
# Protocol: as §1
# SpLsb1 = target: SpLsb1
# Protocol: as §1
# SpLsb4 = target: SpLsb4
# Protocol: as §1
# SpMyo1 = target: SpMyo1
# Protocol: as §1
# SpNbp2 = target: SpNbp2
# Protocol: as §1
# SpPex13 = target: SpPex13
# Protocol: as §1
# SpRvs167 = target: SpRvs167
# Protocol: as §1
# SpSla1-D1-D2 = target: SpSla1-D1-D2
# Protocol: as §1
# SpSla1-D3 = target: SpSla1-D3
# Protocol: as §1
binder,measurement,setting,value
PVLPPPRSPNRPTLS,SPOT peptide array binding signal intensity,AgAbp1,24
same,SPOT peptide array binding signal intensity,AgBbc1,700
same,SPOT peptide array binding signal intensity,AgBem1-D1,43
same,SPOT peptide array binding signal intensity,AgBzz1-D1,20
same,SPOT peptide array binding signal intensity,AgBzz1-D2,1
same,SPOT peptide array binding signal intensity,AgCyk3,≤ 0
same,SPOT peptide array binding signal intensity,AgFus1,≤ 0
same,SPOT peptide array binding signal intensity,AgHof1,9
same,SPOT peptide array binding signal intensity,AgHse1,≤ 0
same,SPOT peptide array binding signal intensity,AgLsb1,1
same,SPOT peptide array binding signal intensity,AgLsb4,369
same,SPOT peptide array binding signal intensity,AgMyo5,15.5
same,SPOT peptide array binding signal intensity,AgNbp2,1.5
same,SPOT peptide array binding signal intensity,AgRvs167,5.67
same,SPOT peptide array binding signal intensity,AgSho1,≤ 0
same,SPOT peptide array binding signal intensity,AgSla1-D1-D2,≤ 0
same,SPOT peptide array binding signal intensity,AgSla1-D3,0.5
same,SPOT peptide array binding signal intensity,CaAbp1-D1,418
same,SPOT peptide array binding signal intensity,CaAbp1-D2,79
same,SPOT peptide array binding signal intensity,CaBbc1,1660
same,SPOT peptide array binding signal intensity,CaBem1-D1,31
same,SPOT peptide array binding signal intensity,CaBzz1-D1,264
same,SPOT peptide array binding signal intensity,CaBzz1-D2,56
same,SPOT peptide array binding signal intensity,CaCyk3,67
same,SPOT peptide array binding signal intensity,CaFus1,≤ 0
same,SPOT peptide array binding signal intensity,CaHof1,2
same,SPOT peptide array binding signal intensity,CaHse1,1.5
same,SPOT peptide array binding signal intensity,CaLsb1,≤ 0
same,SPOT peptide array binding signal intensity,CaLsb4,1570
same,SPOT peptide array binding signal intensity,CaMyo5,2.5
same,SPOT peptide array binding signal intensity,CaNbp2,126
same,SPOT peptide array binding signal intensity,CaRvs167,114
same,SPOT peptide array binding signal intensity,CaRvs167-3,16.5
same,SPOT peptide array binding signal intensity,CaSho1,≤ 0
same,SPOT peptide array binding signal intensity,CaSla1-D1-D2,110
same,SPOT peptide array binding signal intensity,CaSla1-D3,≤ 0
same,SPOT peptide array binding signal intensity,ScAbp1,47.5
same,SPOT peptide array binding signal intensity,ScBbc1,186
same,SPOT peptide array binding signal intensity,ScBem1-D1,3.5
same,SPOT peptide array binding signal intensity,ScBzz1-D1,20
same,SPOT peptide array binding signal intensity,ScBzz1-D2,10
same,SPOT peptide array binding signal intensity,ScCyk3,≤ 0
same,SPOT peptide array binding signal intensity,ScFus1,≤ 0
same,SPOT peptide array binding signal intensity,ScHof1,63
same,SPOT peptide array binding signal intensity,ScHse1,≤ 0
same,SPOT peptide array binding signal intensity,ScLsb1,284
same,SPOT peptide array binding signal intensity,ScLsb2,4
same,SPOT peptide array binding signal intensity,ScLsb3,4370
same,SPOT peptide array binding signal intensity,ScLsb4,372
same,SPOT peptide array binding signal intensity,ScMyo3,150
same,SPOT peptide array binding signal intensity,ScMyo5,14.5
same,SPOT peptide array binding signal intensity,ScNbp2,16
same,SPOT peptide array binding signal intensity,ScPex13,47
same,SPOT peptide array binding signal intensity,ScRvs167,1120
same,SPOT peptide array binding signal intensity,ScSho1,7
same,SPOT peptide array binding signal intensity,ScSla1-D1-D2,483
same,SPOT peptide array binding signal intensity,ScSla1-D3,12.5
same,SPOT peptide array binding signal intensity,SpAbp1-D1,70
same,SPOT peptide array binding signal intensity,SpBbc1,26
same,SPOT peptide array binding signal intensity,SpBzz1-D1,295
GQYRRTIVIPRRFFT,SPOT peptide array binding signal intensity,CaNbp2,564
same,SPOT peptide array binding signal intensity,CaRvs167,191
same,SPOT peptide array binding signal intensity,CaRvs167-3,1390
same,SPOT peptide array binding signal intensity,CaSho1,1460
same,SPOT peptide array binding signal intensity,CaSla1-D1-D2,60
same,SPOT peptide array binding signal intensity,CaSla1-D3,89.8
same,SPOT peptide array binding signal intensity,ScAbp1,71
same,SPOT peptide array binding signal intensity,ScBbc1,2.5
same,SPOT peptide array binding signal intensity,ScBem1-D1,9
same,SPOT peptide array binding signal intensity,ScBzz1-D1,17.5
same,SPOT peptide array binding signal intensity,ScBzz1-D2,78
same,SPOT peptide array binding signal intensity,ScCyk3,108
same,SPOT peptide array binding signal intensity,ScFus1,898
same,SPOT peptide array binding signal intensity,ScHof1,4.75
same,SPOT peptide array binding signal intensity,ScHse1,995
same,SPOT peptide array binding signal intensity,ScLsb1,10.2
same,SPOT peptide array binding signal intensity,ScLsb2,29
same,SPOT peptide array binding signal intensity,ScLsb3,210
same,SPOT peptide array binding signal intensity,ScLsb4,33
same,SPOT peptide array binding signal intensity,ScMyo3,12.5
same,SPOT peptide array binding signal intensity,ScMyo5,10
same,SPOT peptide array binding signal intensity,ScNbp2,346
same,SPOT peptide array binding signal intensity,ScPex13,15.2
same,SPOT peptide array binding signal intensity,ScRvs167,69.3
same,SPOT peptide array binding signal intensity,ScSho1,1020
same,SPOT peptide array binding signal intensity,ScSla1-D1-D2,205
same,SPOT peptide array binding signal intensity,ScSla1-D3,54.5
same,SPOT peptide array binding signal intensity,SpAbp1-D1,242
same,SPOT peptide array binding signal intensity,SpBbc1,12.5
same,SPOT peptide array binding signal intensity,SpBzz1-D1,107
same,SPOT peptide array binding signal intensity,SpBzz1-D2,4.5
same,SPOT peptide array binding signal intensity,SpCyk3,21
same,SPOT peptide array binding signal intensity,SpHof1,186
same,SPOT peptide array binding signal intensity,SpHof1-2,50
same,SPOT peptide array binding signal intensity,SpHof1-3,321
same,SPOT peptide array binding signal intensity,SpHse1,573
same,SPOT peptide array binding signal intensity,SpLsb1,5
same,SPOT peptide array binding signal intensity,SpLsb4,131
same,SPOT peptide array binding signal intensity,SpMyo1,4.75
same,SPOT peptide array binding signal intensity,SpNbp2,287
same,SPOT peptide array binding signal intensity,SpPex13,79.5
same,SPOT peptide array binding signal intensity,SpRvs167,43
same,SPOT peptide array binding signal intensity,SpSla1-D1-D2,6
same,SPOT peptide array binding signal intensity,SpSla1-D3,47
